Experimental data as given in PubChem BioAssay (Tox21).
Records with an inconclusive call do not appear. Values without a mark were called inactive. Calls come from the whole dose curve.

Assay: qHTS assay to identify small molecule agonists of the progesterone receptor (PR) signaling pathway - cell viability counter screen (AID 1346799); note: nearly all actives have a fitted effect of over 45% in size
Details: PR-UAS-bla HEK293T viability, CellTiter-Glo luminescence, 16 h; series mostly up to 92.4 µM; activity change, negative = cytotoxicity: at the top concentration
From the text: National Center for Advancing Translational Sciences [NCATS]
NIH Chemical Genomics Center [NCGC]
U.S. Environmental Protection Agency [EPA]
National Institutes of Environmental Health Sciences [NIEHS]
National Toxicology Program [NTP]
U.S. Food and Drug Administration [FDA]
Progesterone receptor (PR), a nuclear hormone receptor, plays an important role in development, metabolic homeostasis and reproduction. It is activated by the steroid hormone progesterone. Endocrine disrupting chemicals (EDCs) and their interactions with steroid hormone receptors like PR causes disruption of normal endocrine function. To identify the compounds that stimulate PR signaling, a PR-UAS-bla GripTite cell line i.e. PR-UAS-bla HEK293T (Invitrogen, Carlsbad, CA, USA) containing a beta-lactamase reporter gene under the control of an UAS response element was used to screen Tox21 10K compound library. The cytotoxicity of the Tox21 compound library against the PR-bla cell line was tested in parallel by measuring the cell viability using CellTiter-Glo assay in the same wells.
Tox21 Assay Protocol Summary:
PR-UAS-bla HEK293T cells were dispensed at 3,000 cells/5 uL of assay medium containing 2% charcoal stripped FBS per well into black wall/clear-bottom 1536-well plates using a Multidrop Combi (ThermoFisher Scientific, Waltham, MA) dispenser. After the assay plates were incubated at a 37C and 5% CO2 for 6 hr, 23 nL of compounds dissolved in DMSO, positive controls or DMSO only was transferred to the assay plate by a Pintool station (Kalypsys, San Diego, CA). The plates were incubated at 37C and 5% CO2 for 16 hr. Then 1 uL of LiveBLAzer B/G FRET substrate was added using a Flying Reagent Dispenser (FRD, Aurora Discovery, San Diego, CA), the plates were incubated at room temperature for 2 hours, and fluorescence intensity was measured by an Envision plate reader (PerkinElmer, Shelton, CT). For cell viability readout that measures cytotoxicity, 4 uL/well of CellTiter-Glo reagent was added into the assay plates using a FRD. After 30 min incubation at room temperature, the luminescence intensity in the plates was measured using a ViewLux (PerkinElmer) plate reader.
% is set by controls: 0 for no effect and ±100 for the full control effect.

| Compound | activity change, negative = cytotoxicity |
| --- | --- |
| CCCCCCCCCCCCCC(=O)OCC | -2.02% |
| CC(CN1CC(=O)NC(=O)C1)N1CC(=O)NC(=O)C1 (stereo not given) | -0.0834% |
| CCCCCCCOC(C)=O | -2.42% |
| O=C(O)COc1ccc2ccccc2c1 | -11.3% |
| CCCCCCCC(=O)N(C)C | 23% |
| COc1cnc(NS(=O)(=O)c2ccc(N)cc2)nc1 | 0.262% [at 42.5 µM] |
| CN(C)CCc1c[nH]c2ccc(C[C@H]3COC(=O)N3)cc12 | 0.638% [at 42.5 µM] |
| Cc1ccccc1OCC(=O)O | -1.34% |
| CCOC(=O)c1ccc(N(C)C)cc1 | 0.603% |
| CN1CCN(C(=O)C2CCCCC2)CC1 | -3.47% [at 42.5 µM] |
| C=CC(=O)CC | 0.959% |
| CC(C)c1cc(C(C)C)cc(C(C)C)c1 | 7.67% |
| O=C1CCCc2c(O)cccc21 | 5.54% [at 42.5 µM] |
| C=CCn1cc[n+](C)c1 | 11.6% |
| CCCCCCCCC1CO1 (stereo not given) | 7.16% |
| CC/C=C/CCCCCCCCCCOC(C)=O | -2.14% |
| CC1=C(O)C(=O)CO1 | -1.73% |
| CC(=O)OC1CCC(C(C)(C)C)CC1 (stereo not given) | 7.09% |
| COCc1nnc(-c2ccc[n+]([O-])c2)n1-c1c(Cl)c(Cl)cc2[nH]c(=O)c(=O)[nH]c12 | -0.206% |
| COC(=O)c1ccc(C(=O)O)cc1 | -0.287% |

| Compound | activity change, negative = cytotoxicity |
| --- | --- |
| CN(C)c1cc(NC(=O)CNC(C)(C)C)c(O)c2c1C[C@H]1C[C@H]3[C@H](N(C)C)C(=O)C(C(N)=O)=C(O)[C@@]3(O)C(=O)C1=C2O | -29% [at 42.5 µM] |
| COc1cc(NS(=O)(=O)c2ccc(N)cc2)ncn1 | 9.08% [at 42.5 µM] |
| C=CC(=O)OCC[N+](C)(C)C | -0.856% |
| N#Cc1ccccc1C#N | -10.8% |
| CCN(CC)CC(=O)Oc1ccc(NC(C)=O)cc1 | 4.53% [at 42.5 µM] |
| O=C(O)CCCCCCCCCC(=O)O | -2.09% |
| COC(=O)C(c1ccccc1Cl)N1CCc2sccc2C1 (stereo not given) | 0.229% [at 42.5 µM] |
| CC(=O)c1ccc(O)c(C(N)=O)c1 | 3.19% [at 42.5 µM] |
| O=C[C@@H](O)[C@H](O)[C@H](O)CO | 6.25% |
| CCO/C=C1\N=C(c2ccccc2)OC1=O | 3.62% |
| CCCc1ncc(C(=O)O)s1 | -0.67% [at 42.5 µM] |
| CCCC[O][Al]([O]CCCC)[O]CCCC | -12.7% |
| Cc1ccc(NC(N)=O)cc1 | -25.9% |
| CC(=O)Nc1ccc(S(=O)(=O)Nc2cc(C)on2)cc1 | 6.33% [at 42.5 µM] |
| COC(=O)c1ccc(NC(C)=O)cc1OC | -6.58% [at 42.5 µM] |
| CC(=O)/C=C/C=C1/C2CCC(C2)C1(C)C (stereo not given) | -13.3% [at 42.5 µM] |
| Clc1cc(Cl)c(Cl)c(Cl)c1Cl | 15.2% |
| CCCCCCCCS(=O)(=O)O | -0.954% |
| CCCC(C)C(O)CC (stereo not given) | -12.1% |
| Cc1ccccc1C#N | -11.4% |
